Data on seven molecules can be found in PubChem BioAssay (NCATS).

In assay [1] the target is Cytochrome P450 2C9 (Homo sapiens) (UniProt P11712). Nature of the assay: qHTS for inhibitors of CYP2C9 against the NCATS DSHEA and TCM libraries (AID 1919973). Note: potency is the fitted concentration of half-maximal effect. In outline:
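Concentration-response screening with isoform-matched pro-luciferin substrates. The CYP reaction was initiated by NADPH regenerating solution and ran 30-45 min in darkness at room temperature.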

Assay [2] in a line: KB-3-1 P-gp reporter qHTS against the NCATS DSHEA and TCM libraries (AID 1919975). Note: 0% is about no effect. The method, boiled down: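 72 h exposure of KB-3-1 cells (DMEM, 10% FBS) to DSHEA/TCM samples, concentration-response; cell viability measured as CellTiter-Glo luminescence after 30 min at room temperature.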
A general note: In qHTS, concentration-response curves come from the screen itself.

A short description of assay [3]: qHTS Counterscreen for compound interference against the NCATS DSHEA and TCM libraries (AID 1919978). Note: % of control where 0% means no effect. As to conditions: firefly luciferase detection reagent interference, luminescence. The method, boiled down:
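Read-out is luminescence after 30 min at RT with luciferin detection reagent. Before that, compounds (19.5 nM to 39.8 uM final) sat 15 min at RT with 1 uM D-luciferin or 100 mM potassium phosphate buffer. PTC124 served as intraplate control.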

Assay [4] can be described thus: Dual reporter qHTS for agonist of Pregnane X Receptor (hPXR) against the NCATS DSHEA and TCM libraries: Fluorescence readout (AID 1920058). Note: 0% is about no effect. The method, boiled down:
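Cells were plated at 2000 per well and allowed to attach for 5 h. Test substances were pinned in and incubated roughly 24 h. CellTiter-Fluor was then added and fluorescence measured after 1 h.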

In assay [5] the target is Nuclear receptor subfamily 1 group I member 2 (Homo sapiens) (UniProt O75469). Briefly: Dual reporter qHTS for agonist of Pregnane X Receptor (hPXR) against the NCATS DSHEA and TCM libraries: Luminescence readout (AID 1920059). Note: 0% is about no effect. In outline: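 hPXR-LucHepG2 cells in phenol red-free DMEM with 5% charcoal-stripped FBS, 2000 cells/well, attached 5 h, then exposed 24 h at 37C to compounds; rifampicin as positive agonist control (2.8 nM–92 uM). Luciferase luminescence read.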

Assay [6] shares this target. Briefly: Dual reporter qHTS for antagonist of Pregnane X Receptor (hPXR) against the NCATS DSHEA and TCM libraries: Luminescence Readout (AID 1920060). Note: 0% is about no effect. In outline:
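Rifampicin-stimulated (2 uM final) hPXR-luciferase HepG2 cells were treated for 24 h with DSNP/TCM substances. Viability came from CellTiter-Fluor fluorescence, reporter activity from ONE-Glo luminescence.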

The nature of assay [7]: qHTS profiling for inhibitors of Plasmodium falciparum proliferation (AID 504749).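 For activity, negative = inhibition: 0% = DMSO vehicle and full inhibition = artemisinin control.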 Note: nearly all actives have a fitted effect of over 60% in size. Note: potency is the fitted concentration of half-maximal effect. Conditions: P. falciparum in erythrocytes, SYBR Green DNA, 72 h. The method, boiled down:
(§1)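 Quantitative HTS: compounds pinned into medium, infected erythrocytes added (0.3% parasitemia, 2.5% hematocrit), 72 h culture at 37 C under 5% CO2. Saponin/Triton lysis with SYBR Green I, overnight RT, then fluorescence read.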

The test system of a further assay is 3D7. The description is as above. Conditions: P. falciparum in erythrocytes, SYBR Green DNA, 72 h; series mostly up to 28.7 µM. In outline:
as §1

A further assay concerns AA1029. Described as above. As to conditions: P. falciparum in erythrocytes, SYBR Green DNA, 72 h; series mostly up to 28.7 µM. In outline:
as §1

Another assay deals with AS120. The description is as above. Conditions: P. falciparum in erythrocytes, SYBR Green DNA, 72 h; series mostly up to 28.7 µM. In outline:
as §1

The subject of the next assay is ATS189. The assay is described as above. Conditions: P. falciparum in erythrocytes, SYBR Green DNA, 72 h; series mostly up to 28.7 µM. In outline: as §1
For another assay, the system named is C2A. The description is as above. As to conditions: P. falciparum in erythrocytes, SYBR Green DNA, 72 h; series mostly up to 28.7 µM. The method, boiled down: as §1
For a further assay, the system named is CP185. The description is as above. Conditions: P. falciparum in erythrocytes, SYBR Green DNA, 72 h; series mostly up to 28.7 µM. The method, boiled down: as §1
The next assay deals with CP192. The assay is described as above. Conditions: P. falciparum in erythrocytes, SYBR Green DNA, 72 h; series mostly up to 28.7 µM. The method, boiled down: as §1
Assay [8] in a line: qHTS drug screen for cell cycle checkpoint inhibitors in PARPi-resistant BRCA-mutant ovarian cancer cell lines. (AID 1963452; calls by dose curve). As to conditions: PEO1/OlaR viability, CellTiter-Glo luminescence, 96 h, stronger effect = lower value. The method, boiled down:
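PEO1, PEO4 and PEO1/OlaR ovarian cancer cells, 600 per well, exposed 96 h at 37C to a dilution series. Viability read by CellTiter-Glo luminescence, normalized to DMSO and empty wells; activity summarized as Z-AUC.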

Another assay has as its system 7G8. Nature of the assay: qHTS profiling for inhibitors of Plasmodium falciparum proliferation (AID 504749).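 For activity, negative = inhibition: 0% = DMSO vehicle and full inhibition = artemisinin control.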 Note: nearly all actives have a fitted effect of over 60% in size. Note: potency is the fitted concentration of half-maximal effect. As to conditions: P. falciparum in erythrocytes, SYBR Green DNA, 72 h; series mostly up to 28.7 µM. In outline: as §1
In a further assay the test system is ATS95. The description is as above. Conditions: P. falciparum in erythrocytes, SYBR Green DNA, 72 h; series mostly up to 28.7 µM. The method, boiled down:
as §1

The test system of a further assay is CP191. The assay is described as above. As to conditions: P. falciparum in erythrocytes, SYBR Green DNA, 72 h; series mostly up to 28.7 µM. The method, boiled down:
as §1

For assay [9], the target named is Cytochrome P450 2D6 (Homo sapiens) (UniProt P10635). Briefly: qHTS for inhibitors of CYP2D6 against the NCATS DSHEA and TCM libraries (AID 1919972). Note: % is set by controls: 0 for no effect and ±100 for the full control effect. The method, boiled down:
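CYP2D6 enzyme with pro-luciferin substrate in manufacturer buffer (typically 100 mM KPO4), preincubated 15 min RT with substances (most at 19.5 nM upward); NADPH regeneration system (1x) started 30–45 min RT reaction; P450-Glo luminescence read after 30 min; quinidine as intraplate control.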

[10] abbreviates: at 28.7 µM (top of the series), parasite line A.
Where [11] appears, read: at 28.7 µM (top of the series), parasite line B.
Where [12] appears, read: measured here: PEO1 parental Z-AUC.

Results filed as inconclusive are left out. The source made the active and inactive calls. Unless noted, calls come from the whole dose curve; as a rule, active = well fitted curve in the direction sought with a large enough effect; inconclusive = small, poorly fitted or top-dose-only effect, or another doubt; inactive = no such curve, though single readings can be large; an effect the other way counts as inactive or inconclusive.

Chain of Nuclear receptor subfamily 1 group I member 2 (Homo sapiens) (O75469 whole entry, looked up): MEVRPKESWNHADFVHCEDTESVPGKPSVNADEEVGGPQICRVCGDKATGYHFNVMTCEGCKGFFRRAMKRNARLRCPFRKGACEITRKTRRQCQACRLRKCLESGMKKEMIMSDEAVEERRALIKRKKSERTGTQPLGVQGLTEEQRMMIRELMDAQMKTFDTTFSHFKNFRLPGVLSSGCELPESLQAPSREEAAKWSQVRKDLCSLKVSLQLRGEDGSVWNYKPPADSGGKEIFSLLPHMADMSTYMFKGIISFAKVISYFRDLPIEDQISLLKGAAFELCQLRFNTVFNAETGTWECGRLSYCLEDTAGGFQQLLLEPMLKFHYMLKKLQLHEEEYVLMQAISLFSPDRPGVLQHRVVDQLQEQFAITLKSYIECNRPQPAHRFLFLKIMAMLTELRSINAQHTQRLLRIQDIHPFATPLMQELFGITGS
Chain of Cytochrome P450 2C9 (Homo sapiens) (P11712 whole entry, looked up, canonical isoform): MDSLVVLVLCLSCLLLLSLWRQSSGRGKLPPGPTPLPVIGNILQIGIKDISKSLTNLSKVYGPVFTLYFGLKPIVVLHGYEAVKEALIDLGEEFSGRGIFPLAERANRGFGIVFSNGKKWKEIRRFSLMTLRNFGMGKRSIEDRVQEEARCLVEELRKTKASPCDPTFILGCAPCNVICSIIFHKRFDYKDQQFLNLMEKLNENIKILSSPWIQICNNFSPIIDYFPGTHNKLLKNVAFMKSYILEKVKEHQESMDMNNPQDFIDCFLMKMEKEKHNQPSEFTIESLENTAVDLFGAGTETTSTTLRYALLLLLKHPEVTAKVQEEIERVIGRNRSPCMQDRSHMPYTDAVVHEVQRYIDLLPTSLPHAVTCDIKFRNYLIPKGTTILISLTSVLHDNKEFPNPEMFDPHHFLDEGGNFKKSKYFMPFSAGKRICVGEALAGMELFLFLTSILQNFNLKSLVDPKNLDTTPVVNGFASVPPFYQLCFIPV
Chain of Cytochrome P450 2D6 (Homo sapiens) (P10635 whole entry, looked up): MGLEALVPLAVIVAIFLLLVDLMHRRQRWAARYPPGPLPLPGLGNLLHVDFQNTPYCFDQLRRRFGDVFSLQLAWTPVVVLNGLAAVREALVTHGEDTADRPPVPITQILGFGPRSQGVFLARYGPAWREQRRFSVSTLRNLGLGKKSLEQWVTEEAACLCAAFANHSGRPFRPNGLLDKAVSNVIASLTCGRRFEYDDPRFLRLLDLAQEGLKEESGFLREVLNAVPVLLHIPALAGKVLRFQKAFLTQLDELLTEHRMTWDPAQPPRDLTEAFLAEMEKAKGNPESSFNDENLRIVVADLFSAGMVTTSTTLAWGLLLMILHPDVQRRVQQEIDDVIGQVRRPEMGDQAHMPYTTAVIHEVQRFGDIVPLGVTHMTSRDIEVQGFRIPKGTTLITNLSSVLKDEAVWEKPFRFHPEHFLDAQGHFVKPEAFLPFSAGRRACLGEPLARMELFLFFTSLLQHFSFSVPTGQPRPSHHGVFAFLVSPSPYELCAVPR

In the case of `CC/C=C\C/C=C\C/C=C\CCCCCCCC(=O)O`, the Potency in assay [1] is 7.94 µM (active). The outcome in assay [2], in assay [4] and in assay [6] was inactive. Besides, in [3], the max response is -1.87% (inactive). The Potency result (in assay [5]; in the assay with 3D7; in the assay on AA1029; in the assay with AS120; with ATS189; in the assay with C2A) was “inactive” throughout. Further, the Potency entry in the assay on CP185 and in the assay with CP192 was “inactive” each time. Besides, the activity, negative = inhibition in assay [7] (setting [10]) is -1.47% (inactive); in assay [7] (setting [11]), -1.74% (inactive).

In the case of `CN[C@@H]1[C@@H](O)[C@@H](O[C@@H]2[C@@H](O)[C@H](O[C@H]3O[C@H](CN)[C@@H](O)[C@H](O)[C@H]3O)[C@@H](N)C[C@H]2NC(=O)C(O)CN)OC[C@]1(C)O` (stereo partly drawn), the figures for the Z-AUC in [8], in assay [8] (setting [12]) and in assay [8] (measured here: PEO4 Z-AUC) were -1.59 (inactive), -0.482 and -1.12, respectively.

As to `COc1cc(C)c(/C=C/C(C)=C/C=C/C(C)=C/C(=O)O)c(C)c1C`, the figures for the Z-AUC in assay [8], in assay [8] (setting [12]) and in [8] (measured here: PEO4 Z-AUC) were 0.967 (inactive), 0.941 and 1.13, respectively. Also, the values for the activity, negative = inhibition in assay [7] (setting [10]) and in [7] (setting [11]) were -5.12% (inactive) and -0.604% (inactive), respectively. In addition, the Potency entry in the assay with 3D7, with 7G8, in the assay on AA1029, with AS120, in the assay with ATS189 and with ATS95 was “inactive” each time. Moreover, the Potency result with C2A, with CP185, with CP191 and in the assay with CP192 was “inactive” in each case.

As for `COc1cc(NCCCC(C)N)c2ncccc2c1` (stereo not drawn), the Potency was 2 µM (active) in assay [7] (parasite line A); 0.891 µM (active) in assay [7] (parasite line B); 2 µM (active) in the assay with 3D7; 0.224 µM (active) in the assay with 7G8; 12.6 µM (active) in the assay on AA1029; 3.16 µM (active) in the assay on AS120. Also, the Potency in the assay on ATS189 was 11.2 µM (active); in the assay with ATS95 it was 11.2 µM (active); in the assay with C2A, 10 µM (active); in the assay with CP185 it was 11.2 µM (active); with CP191 it was 5.01 µM (active).

With `COc1ccc([C@@H]2CC(=O)c3c(O)cc(O[C@@H]4O[C@H](CO[C@@H]5O[C@@H](C)[C@H](O)[C@@H](O)[C@H]5O)[C@@H](O)[C@H](O)[C@H]4O)cc3O2)cc1O`, the Z-AUC is -0.188 (inactive) in assay [8], 0.305 in [8] (setting [12]) and 0.67 in assay [8] (measured here: PEO4 Z-AUC).

As to `Cc1ncc(C[n+]2csc(CCO)c2C)c(N)n1`, the outcome in assay [9], in assay [2] and in [4] was inactive. Moreover, the max response in assay [3] is -0.256% (inactive). Moreover, the Potency result (in [5]; in the assay with 3D7; in the assay on 7G8; in the assay on AA1029; with AS120; in the assay with ATS189) was “inactive” throughout. Besides, the Potency result with ATS95, with C2A, in the assay with CP185, in the assay with CP191 and in the assay on CP192 was “inactive” throughout. Further, the activity, negative = inhibition in assay [7] (at 12.8 µM (top of the series), parasite line A) is 5.7% (inactive); in [7] (at 12.8 µM (top of the series), parasite line B) it was 7.59% (inactive).

As to `CCCCCCCCCCCC(=O)OCC(O)CO` (stereo not drawn), the outcome in assay [9], in assay [2], in assay [4] and in assay [6] was inactive. In addition, the Potency result (in assay [1]; in assay [5]; in the assay with 3D7; in the assay on 7G8; in the assay with AA1029; in the assay on AS120) was “inactive” each time. Also, the Potency entry with ATS189, with ATS95, in the assay with C2A, in the assay on CP185, in the assay with CP191 and with CP192 was “inactive” in each case. Besides, the max response in assay [3] was 2.27% (inactive). Also, the activity, negative = inhibition in [7] (setting [10]) was 0.724% (inactive); in assay [7] (setting [11]) it was -1.86% (inactive).
